# The campaign covered roughly 360,000 compounds. About 25,000 (6.9%) were called active. Inconclusive results (about 9%) are left out. Calls follow the shape of the dose curve; as a rule, active = well fitted inhibition curve with a large enough effect; inconclusive = small, poorly fitted or top-dose-only effect; inactive = flat fitted curve, though single readings scatter. This excerpt belongs to a sample that is enriched for actives.
# Molecular target: Luciferin 4-monooxygenase (Photinus pyralis) (UniProt P08659)
# Sequence (P08659 whole entry, looked up): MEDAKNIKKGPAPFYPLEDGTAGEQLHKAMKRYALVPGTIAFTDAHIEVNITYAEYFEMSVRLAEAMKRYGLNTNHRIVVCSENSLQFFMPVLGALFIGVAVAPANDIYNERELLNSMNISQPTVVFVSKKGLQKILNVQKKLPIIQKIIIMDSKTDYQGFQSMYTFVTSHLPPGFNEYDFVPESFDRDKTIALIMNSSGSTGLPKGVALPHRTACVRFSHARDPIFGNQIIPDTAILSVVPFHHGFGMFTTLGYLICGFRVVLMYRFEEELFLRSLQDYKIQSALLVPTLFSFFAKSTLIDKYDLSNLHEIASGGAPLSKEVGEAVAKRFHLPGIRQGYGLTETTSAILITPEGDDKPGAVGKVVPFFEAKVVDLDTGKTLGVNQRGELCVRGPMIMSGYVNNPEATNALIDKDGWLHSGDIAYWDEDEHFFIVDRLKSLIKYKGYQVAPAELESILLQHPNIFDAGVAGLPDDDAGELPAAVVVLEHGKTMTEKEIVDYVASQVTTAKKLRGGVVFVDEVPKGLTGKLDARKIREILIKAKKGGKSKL
# Assay: qHTS profiling assay for firefly luciferase inhibitor/activator using purifed enzyme and Km concentrations of substrates (counterscreen for miR-21 project); also: nearly all actives have a fitted effect of over 55% in size;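 as to activity change, negative = inhibition: plate controls were vehicle for no effect and reference inhibitor for full effect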
# Conditions: purified FLuc, luminescence inhibition; series mostly up to 57.5 µM; activity change, negative = inhibition: at the top concentration
# Summary of the method: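 Purified P. pyralis luciferase, 10 nM final, with Km-level 10 uM D-luciferin and 10 uM ATP in 50 mM Tris acetate pH 7.5, 10 mM Mg acetate, 0.01% Tween-20, 0.05% BSA; 6-point qHTS titration about 60 µM downward; luminescence read.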
# Potency is read from the fitted curve at half-maximal effect.
SMILES,"activity change, negative = inhibition",Potency
CCOC(=O)c1cnc(SCC(=O)NCc2ccco2)nc1N,-1.53% (inactive),
Nc1[nH]c(=S)nc2nc(-c3ccccc3)c(-c3ccccc3)nc12,-0.431% (inactive),
CN1C(=O)/C(=C\c2ccc(-c3ccccc3)o2)SC1=S,,2.39 µM (active)
Cc1ccc(C(=O)Nc2nc(N)n(-c3ccccc3)n2)cc1,,23.9 µM (active)
O=c1ccc2c(-c3ccccc3S(=O)(=O)O)c3ccc(O)c(O)c3oc-2c1O,,13.5 µM (active)
COc1ccc(Cn2ccnc2SCC(=O)NCc2ccco2)cc1,0.425% (inactive),
O=C(Nc1ccc(C(=O)OCc2cc(=O)n3nc(C4CC4)sc3n2)cc1)c1ccc(F)cc1,-0.0489% (inactive),
CS(=O)(=O)c1ccc(-c2nnc(NC(=O)c3ccc4c(c3)OCCO4)o2)cc1,-2.9% (inactive),
Cc1ccccc1-c1nc2cc(NC(=O)c3cccc(OCCC(C)C)c3)ccc2o1,-3.07% (inactive),
Cn1cc(S(=O)(=O)Nc2ccc(Cl)cc2Cl)c(=O)n(C)c1=O,-3.16% (inactive),
CC(=O)c1ccc(NC(=O)Cn2c(=O)oc3ccccc32)cc1,-1.43% (inactive),
O=C(C(=O)N1CCc2ccccc2C1)N1CCc2ccccc2C1,0.647% (inactive),
Cc1[nH]c2ccccc2c1C(c1ccccc1)c1cccs1 (centres undefined),-7.8% (inactive),
Cc1cc(C)c(OCC(=O)N/N=C/c2ccco2)c(C)c1,4.89% (inactive),
CC(=NCC1CCCO1)c1c(O)[nH]c(=O)[nH]c1=O (centres undefined),2.32% (inactive),
COc1ccc(NC(=O)CSc2nccn2C2CCCC2)cc1OC,-9.33% (inactive),
CCc1ccc(-c2nnn(Cc3nn[nH]n3)n2)cc1,,26.9 µM (active)
CCN(c1ccccc1)S(=O)(=O)c1ccc(C(=O)Nc2nccs2)cc1,-0.951% (inactive),
CCc1ccc(C(=O)COC(=O)c2ccco2)cc1,,0.478 µM (active)
COc1ccc(/C=C/C(=O)c2ccc(OC)cc2O)cc1,,7.57 µM (active)
O=C(c1ccc2c(c1)N(Cc1ccccc1)C(=O)c1ccccc1S2(=O)=O)N1CCC(Cc2ccccc2)CC1,2.38% (inactive),
CCc1ccnc(NC(=O)Nc2ccc(OCc3ccccc3)cc2)c1,-2.87% (inactive),
Cc1cccc(NC(=O)c2ccc3nsnc3c2)c1C,-18.7% (inactive),

SMILES,"activity change, negative = inhibition",Potency
CCOC(=O)c1cnc(SCc2nc(N)nc(Nc3ccc(OC)cc3)n2)nc1N,,19 µM (active)
CN(c1ccccc1)S(=O)(=O)c1cccc(NC(=O)Cc2c(F)cccc2Cl)c1,-5.92% (inactive),
Cc1cc(C(=O)Nc2cccc(C(F)(F)F)c2)c2c(C)nn(-c3cccc(F)c3)c2n1,-8.84% (inactive),
O=C(/C=C/c1cn(CC(O)CN2CCc3ccccc32)c2ccccc12)c1ccc(Br)cc1 (centres undefined),-2.15% (inactive),
CCc1ccccc1NC(=O)Cn1c(=O)n(-c2cccc(C)c2)c(=O)c2c1c1cc(OC)ccc1n2C,-1.17% (inactive),
Cc1cccc(S(=O)(=O)c2cn(Cc3ccccc3)c3cc(N4CCOCC4)c(F)cc3c2=O)c1,-6.65% (inactive),
O=C(NCc1ccccc1)c1cc(-c2cccc(Cl)c2)on1,2.29% (inactive),
CCC1CCCCN1C(=O)Cn1c(=O)n(CCCCCC(=O)NCc2ccccc2)c(=O)c2sccc21 (centres undefined),-16.2% (inactive),
Cc1ccc(/C=N/NC(=O)Cn2ccc(C(F)(F)F)n2)o1,-4.37% (inactive),
COc1ccc(C)cc1N(CC(=O)N1CCC(C)CC1)S(=O)(=O)c1ccc(C)cc1,-7.97% (inactive),
Cc1ccc(C(=O)c2c(NC(=O)c3ccncc3)sc3c2CCCC3)cc1,3.4% (inactive),
CC(C)Cc1nnc(NC(=O)CCc2ccccc2)s1,-15.7% (inactive),
O=C(CCC1N=C2c3ccccc3N=C(SCc3ccccc3F)N2C1=O)NCCc1ccccc1 (centres undefined),-5% (inactive),
CC(C)(C)OC(=O)N1CCC(c2c(C(=O)N3CCN(c4cccc(Cl)c4)CC3)cnn2-c2cccc(Cl)c2)CC1,-3.13% (inactive),
CN(c1ccc2nc3ccccc3c(=O)n2n1)C1CCCCC1,,0.169 µM (active)
CCCCNC(=O)C1CCCN(c2nnc(C)c3c(C)n(-c4ccc(Cl)cc4)nc23)C1 (centres undefined),-6.66% (inactive),
COc1ccc(/C(C)=N/Nc2cc(C(F)(F)F)ccc2Cl)c(OC)c1,3.38% (inactive),
CCOC(=O)c1cc2cc(C)ccc2[nH]1,,12 µM (active)
CCOC(=O)c1c(NC(=O)/C(C#N)=C/c2ccccc2)sc2c1CCC2,-1.39% (inactive),
CCOC(=O)C1CCN(C(c2ccc(F)cc2)c2sc3nc(-c4ccco4)nn3c2O)CC1 (centres undefined),-17.7% (inactive),
Cc1cc(NC(=O)CSCc2ccccc2C)no1,-1.06% (inactive),
Cc1cnc(CN(C)C(=O)C2CCC(=O)N(CCc3cccc(F)c3)C2)[nH]1 (centres undefined),0.959% (inactive),
COc1ccc(C(=O)Nc2ccccc2C(=O)N/N=C/c2ccc(O)c(OC)c2)cc1,,0.012 µM (active)

SMILES,"activity change, negative = inhibition",Potency
CCC(NC(=O)c1ccccc1NC(=O)c1ccccc1)C(=O)NNC(=O)CSc1nc2ccccc2o1 (centres undefined),-17.4% (inactive),
CN1CCNC(=O)C1CC(=O)N1CC=C(c2ccc(F)cc2)CC1 (centres undefined),-1.89% (inactive),
COc1ccc(C(=O)OCC(=O)Nc2cccc(C(C)=O)c2)cc1OC,-4.57% (inactive),
Cc1cccc(-n2nc3c(c2NC(=O)c2cc4ccccc4o2)CS(=O)(=O)C3)c1,-0.868% (inactive),
CCCCn1nc(C(=O)OCC(=O)Nc2sccc2C(N)=O)c2ccccc2c1=O,-1.34% (inactive),
Cc1cc2ccccc2n1CCNC(=O)c1ccc(F)cc1,-11.8% (inactive),
O=C(Nc1ccc2c(c1)OCCO2)c1ccc(Cl)c(S(=O)(=O)N2CCCCC2)c1,,13.5 µM (active)
CCC(=O)Nc1ccc(C(=O)NNC(=O)c2ccc(Cl)cc2)cc1,-3.51% (inactive),
Cc1cc(F)ccc1S(=O)(=O)Nc1ccc(C(=O)N(C)Cc2ccco2)cc1,-0.606% (inactive),
CCN(CC)S(=O)(=O)c1ccc(NC(=O)CN(c2cccc(F)c2)S(C)(=O)=O)cc1,1.16% (inactive),
Cn1nnnc1SCC(=O)N1CCN(Cc2ccccc2)CC1,6.53% (inactive),
COc1ccccc1CNC(=O)Cn1nc(C)c2nn(-c3ccc(Cl)cc3)c(C)c2c1=O,-10.1% (inactive),
C/C(=N\Nc1ccc(S(N)(=O)=O)cc1[N+](=O)[O-])c1cccs1,0.692% (inactive),
Cc1nc2ccccn2c(=O)c1NC(=O)c1cccs1,-0.785% (inactive),
CCC1C(=O)c2ccccc2N(C)C1=O (centres undefined),3.54% (inactive),
O=C(c1ccc(NS(=O)(=O)c2ccc3[nH]c(=O)[nH]c3c2)cc1)N1CCCCC1,-2.18% (inactive),
Cc1ccc(C(=O)NC(=S)Nc2ccccc2C)cc1,,19 µM (active)
CCc1noc(C)c1C(=O)Nc1nc2ccc(OC)cc2s1,,5.36 µM (active)
Cc1ccc2c(c1)N(CC(=O)N1CCOCC1)C(=O)CO2,2.75% (inactive),
Cc1ccc(S(=O)(=O)N2CCCc3cc(NS(=O)(=O)c4cc(C)ccc4C)ccc32)cc1,-7.12% (inactive),
CC(=O)Nc1ccc(C(=O)Nc2nc(-c3cc(C)n(Cc4ccccc4)c3C)cs2)cc1,-9.54% (inactive),
CCc1ccc(-c2cc(C(=O)NCc3ccco3)c3ccccc3n2)s1,,5.36 µM (active)
CN(CC(=O)Nc1ccc(N2CCOCC2)cc1)CC(=O)Nc1ccccc1[N+](=O)[O-],3.24% (inactive),

# From PubChem BioAssay AID588342 (National Center for Advancing Translational Sciences (NCATS), 2011)
